Test systems include TTK; TXK; TYRO3; ULK1; ULK2; ULK3; VRK2; WEE1; WEE2; WNK1; WNK2; WNK3; WNK4.
What all share (details): concentration: 1 μM, replicates: in singlicate; n = 1
In test [1] the test system is TYK2(JH1domain-catalytic).
The subject of test [2] is TYK2(JH2domain-pseudokinase).
Another test deals with T1, VEGFR2.
T1 construct: gene KDR

The subject of another test is T2, VPS34.
T2 construct: gene PIK3C3

For a further test, the system named is T3, YANK1.
T3 construct: gene STK32A

The test system of another test is T4, YANK2.
T4 construct: gene STK32B

Another test concerns T5, YANK3.
T5 construct: gene STK32C

From paper PMC5540273 (PLoS ONE, 2017) come the findings set out here.
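Also: KINOMEscan kinase panel screen.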

With `Cl.c1ccc(-c2n[nH]cc2-c2ccnc(-c3ccc(CN4CCOCC4)cc3)c2)nc1` [GW776245], the “%Inh” value worked out at 31% in the test on TTK; 7% in the test on TXK; 0% in [1]; 0% in test [2]; 0% in the test on TYRO3; 0% with ULK1. The “%Inh” value amounted to 0% in the test with ULK2; 20% in the test with ULK3; 0% with VEGFR2; 0% in the test with VPS34; 0% in the test on VRK2; 16% in the test on WEE1. The “%Inh” value in the test on WEE2, in the test on WNK1, in the test with WNK2, in the test on WNK3, in the test with WNK4 and with YANK1 was 0% each time. In addition, the “%Inh” value in the test with YANK2 and in the test with YANK3 was 0% in each case.
As to `Clc1cc(Cl)cc(Nc2ccnc(Nc3cc(Cl)cc(Cl)c3)n2)c1` [GSK175726], the “%Inh” value (with TTK; in the test with TXK; in test [1]; in [2]; with TYRO3; in the test with ULK1) was 0% each time. Moreover, the “%Inh” value is reported as 0% with ULK2; 0% in the test with ULK3; 12% in the test on VEGFR2; 0% in the test with VPS34; 6% with VRK2; 6% in the test on WEE1. In addition, the “%Inh” value was determined as 0% with WEE2; 0% with WNK1; 0% in the test with WNK2; 22% in the test with WNK3; 32% in the test with WNK4; 0% with YANK1. For the same compound, the “%Inh” value amounted to 0% in the test with YANK2 and 14% in the test on YANK3.
Turning to `Cc1ccc(NC(=O)Nc2cccc(Cl)c2)cc1-c1ccc(C(=O)Nc2ccncc2)cc1` [GSK1398468], the “%Inh” value in the test on TTK worked out at 0%; in the test on TXK, 0%; in [1] it was 0%; in test [2] it was 26%; in the test with TYRO3 it was 0%; in the test on ULK1 it was 11%. Also, the “%Inh” value with ULK2 worked out at 0%; in the test on ULK3 it was 5%; in the test with VEGFR2, 16%; in the test on VPS34, 0%; in the test with VRK2, 0%; with WEE1 it was 2%. The “%Inh” value with WEE2 stood at 21%; with WNK1, 7%; in the test on WNK2, 0%; with WNK3, 18%; in the test on WNK4 it was 24%; with YANK1 it was 10%. The “%Inh” value with YANK2 and with YANK3 was 0% each time.
Regarding `CC(C)(C)c1ccc(C(=O)Nc2cn3cc(-c4cccnc4)ccc3n2)cc1`, the “%Inh” value in the test with TTK came to 9%; in the test on TXK it was 18%; in test [1], 0%; in test [2], 19%; in the test on TYRO3, 11%; in the test on ULK1, 0%. Moreover, the “%Inh” value in the test with ULK2 is on record as 14%; in the test with ULK3, 33%; in the test with VEGFR2 it was 0%; in the test on VPS34, 12%; in the test on VRK2, 0%; in the test on WEE1 it was 0%. The “%Inh” value amounted to 0% in the test with WEE2; 0% in the test on WNK1; 36% in the test on WNK2; 0% in the test on WNK3; 26% with WNK4; 3% in the test on YANK1. Besides, the figures for the “%Inh” value in the test on YANK2 and in the test with YANK3 were 0% and 20%, respectively.
Consider `Fc1cccc(COc2nnc(-c3ccc4c(c3)CCO4)o2)c1`, for which the “%Inh” value is listed as 14% in the test with TTK; 0% with TXK; 3% in [1]; 6% in [2]; 0% in the test on TYRO3; 0% with ULK1. The “%Inh” value was 14% with ULK2; 0% with ULK3; 25% with VEGFR2; 17% with VPS34; 0% in the test on VRK2; 0% in the test with WEE1. The “%Inh” value is recorded as 19% in the test on WEE2; 0% in the test with WNK1; 0% with WNK2; 0% in the test with WNK3; 0% in the test with WNK4; 0% with YANK1. Besides, the “%Inh” value with YANK2 is 0%; with YANK3, 19%.
